This is a sample that favours compounds with a hit; in the whole collection about 3.1% have one here.
VDR inh – blocks the human vitamin D receptor; P11473; VDR-SRC2-3 peptide fluorescence polarization, 2 h; Potency, µM, without a hit: max response, negative = inhibition, actives largely listed as inhibitors; 400,000 tested, 0.93% active; AID 504847; also: potency is read from the fitted curve at half-maximal effect; % is scaled to controls: 0 for no effect and ±100 for the full control effect
Target sequence (P11473 whole entry, looked up): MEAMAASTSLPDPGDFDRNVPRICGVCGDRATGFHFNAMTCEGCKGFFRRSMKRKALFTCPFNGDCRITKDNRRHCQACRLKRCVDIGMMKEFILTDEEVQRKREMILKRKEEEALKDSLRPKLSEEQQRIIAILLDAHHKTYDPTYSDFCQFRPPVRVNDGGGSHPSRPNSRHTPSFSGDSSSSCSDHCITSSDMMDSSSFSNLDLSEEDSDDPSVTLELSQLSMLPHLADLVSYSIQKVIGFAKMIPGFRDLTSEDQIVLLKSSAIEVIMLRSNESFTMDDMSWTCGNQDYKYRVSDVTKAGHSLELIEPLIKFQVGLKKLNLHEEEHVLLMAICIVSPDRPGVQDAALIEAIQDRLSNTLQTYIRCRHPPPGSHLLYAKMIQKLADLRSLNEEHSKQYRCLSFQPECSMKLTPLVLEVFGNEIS
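Reagent solutions, kept cold and dark, are dispensed first; compounds are then pinned in at 23 nl, plates briefly spun, and incubated 2 h at ambient temperature. Inhibition of VDR–SRC2-3 peptide binding is read by fluorescence polarization.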
PLK1 PBD inh – inhibitors of human PLK1 polo-box domain binding; P53350; Potency, µM, inactives show max response, negative = inhibition, most hits filed as inhibitors; 360,000 tested, 2.8% active; AID 720504; Plk1 PBD binding of FITC phosphopeptide, fluorescence polarization; also: potency is read from the fitted curve at half-maximal effect; series mostly up to about 57 µM; % is scaled to controls: 0 for no effect and ±100 for the full control effect; nearly all actives have a fitted effect of over 65% in size
Vif-APOBEC3G blk – Vif-A3G binding inhibition | HeLa A3G-eYFP + Vif (tagged APOBEC3G with the HIV-1 protein that degrades it), YFP fluorescence, overnight | AID 602310 | Q9HC16 | Potency, µM (titrated, usually from 46.1 µM), inactives show top-dose activity, negative = active, usual class: inhibitors | 410,000 tested, 0.076% active; also: potency is read from the fitted curve at half-maximal effect; % is scaled to controls: 0 for no effect and ±100 for the full control effect; nearly all actives have a fitted effect of over 60% in size
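HeLa cells stably expressing Vif and C-terminally eYFP-tagged A3G, seeded overnight at 37 deg C, then exposed to compound by pintool overnight at 37 deg C. Rise in yellow fluorescence (Ex 488/Em 500-530, Acumen) marks blocked Vif-driven A3G degradation.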
Vif-APOBEC3F blk – inhibitors of Vif-A3F interaction; HeLa A3F-eYFP + Vif (tagged APOBEC3F with the HIV-1 protein that degrades it), YFP fluorescence increase; Potency, µM (doses to about 46.1 µM), without a hit: at the top dose activity, negative = active; 390,000 tested, 0.2% active; AID 602313; also: potency is read from the fitted curve at half-maximal effect; % of control where 0% means no effect; nearly all actives have a fitted effect of over 65% in size
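Fluorescence increase (Ex 488/Em 500-530) after overnight compound treatment at 37 deg C flags inhibition of Vif-driven A3F-eYFP loss in stable HeLa A3F-eYFP/Vif cells seeded overnight beforehand.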
TSHR antagonist – human thyrotropin receptor antagonism; activity change, negative = inhibition, % at 11.5 µM; AID 504810; P16473; 330,000 tested, 0.2% active; TSHR-expressing cells, TSH-stimulated cAMP HTRF, 2 h; stronger effect = lower value;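 active = activity change below a set negative limit, meaning inhibition stronger than a set level, cut at about -70% in these data; inconclusive = activity change between two set negative limits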; also: % is scaled to controls: 0 for no effect and ±100 for the full control effect
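Competitive HTRF cAMP read-out (cryptate anti-cAMP antibody, cAMP-d2; 30 min, room temperature) in freshly harvested TSHR cells. Compounds added before TSH at EC80 (4nM final), followed by 2 hours' incubation at 37 deg C.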
Numbers without * were called inactive; [ ] = another dose, or the depositor's remark. Unless noted, calls follow the shape of the dose curve; as a rule, active = well fitted curve in the direction sought with a large enough effect; inconclusive = small, poorly fitted or top-dose-only effect, or another doubt; inactive = no such curve, though single readings can be large; an effect the other way counts as inactive or inconclusive.

Screening c1ccc(Cc2nn3c(Cn4nnc5ccccc54)nnc3s2)cc1 returned VDR inh 89µM*, PLK1 PBD inh 8.4µM*, Vif-APOBEC3G blk 2%, Vif-APOBEC3F blk -13% and TSHR antagonist -2.
For Cc1cc(-c2ccccc2)nc(N/N=C/c2ccccc2F)n1 the results were VDR inh 20%, PLK1 PBD inh -1%, Vif-APOBEC3G blk -7%, Vif-APOBEC3F blk 22µM* and TSHR antagonist 0.
For Cn1sc(NC(=O)c2ccccc2Cl)nc1=O the results were VDR inh inconclusive, PLK1 PBD inh 30µM*, Vif-APOBEC3G blk 0%, Vif-APOBEC3F blk 8% and TSHR antagonist -10.
Screening O=C1N(c2ccc(Cl)cc2)C(c2ccccc2)N2CCCN12 (configuration not stated) returned VDR inh inconclusive, PLK1 PBD inh 19µM*, Vif-APOBEC3G blk -2%, Vif-APOBEC3F blk -2% and TSHR antagonist 12.
For COc1c(C2=CC(=O)N(C)C2=O)c2c(n1C)C(=O)c1ccccc1C2=O the results were VDR inh 13µM*.
CCOC(=O)C1CCN(c2nc(N)c3c(N)nc(SCC(=O)O)cc3c2C#N)CC1 was read as VDR inh inconclusive, PLK1 PBD inh 11µM*, Vif-APOBEC3G blk -6%, Vif-APOBEC3F blk -9% and TSHR antagonist -9.
`Cc1ccc2c(c1)C/C(=C/c1ccc(N(C)C)cc1)C2=O` gave Vif-APOBEC3G blk -6%.
O=S(=O)(c1ccc(F)cc1F)N1CCN(c2nc(-c3cccs3)nc3ccccc23)CC1 was read as VDR inh -9%.
For CCOc1cc(CNc2ccc(O)cc2)cc(Cl)c1OCc1ccccc1 the results were VDR inh -6%, Vif-APOBEC3G blk inconclusive and Vif-APOBEC3F blk 3%.
Screening Cc1cc(OC(C)C(=O)NCCCN2CCOCC2)c2c(C)c(C)c(=O)oc2c1 (configuration not stated) returned VDR inh -1%, PLK1 PBD inh -10%, Vif-APOBEC3G blk 3%, Vif-APOBEC3F blk 7% and TSHR antagonist -1.
For CC(C)CN(C[C@@H](OP(=O)(O)O)[C@H](Cc1ccccc1)NC(=O)O[C@@H]1CCOC1)S(=O)(=O)c1ccc(N)cc1 the results were VDR inh -11%.
Cc1ccc(CNC(=O)CCCn2c(=O)c3ccccc3n(Cc3ccccc3C)c2=O)cc1 was read as VDR inh -5%, Vif-APOBEC3G blk 2% and Vif-APOBEC3F blk 0%.
COc1ccc(N2C(=O)C(Cl)=C(Nc3c(C)n(C)n(-c4ccccc4)c3=O)C2=O)cc1 was read as VDR inh inconclusive, PLK1 PBD inh 24µM*, Vif-APOBEC3G blk 0%, Vif-APOBEC3F blk 0% and TSHR antagonist -4.
`CCN(CC(=O)Nc1ccc(NC(C)=O)cc1)Cc1c(O)ccc2cc(Br)ccc12` gave VDR inh inconclusive, PLK1 PBD inh 9.5µM*, Vif-APOBEC3G blk -1%, Vif-APOBEC3F blk -2% and TSHR antagonist 0.
COc1ccc(C2NS(=O)(=O)N=C2N)cc1 (configuration not stated) was read as VDR inh -13%, PLK1 PBD inh 19µM*, Vif-APOBEC3G blk 1%, Vif-APOBEC3F blk -18% and TSHR antagonist 4.
Screening N#Cc1cccc(-c2nc(NCCN3CCOCC3)c3ccccc3n2)c1 returned VDR inh -1%.
Cc1ccc(-n2c(=O)[nH]c3sc4c(c3c2=O)CCCC4)cc1 was read as VDR inh -17%, Vif-APOBEC3G blk -1% and Vif-APOBEC3F blk -6%.
Screening CCCCNC(=O)/C(=C\c1ccc([N+](=O)[O-])o1)NC(=O)c1ccccc1 returned VDR inh -8%, PLK1 PBD inh 21µM*, Vif-APOBEC3G blk -14%, Vif-APOBEC3F blk 3% and TSHR antagonist 2.
For CCCOc1ccc2cc(C(=O)NCc3ccccc3)c(=O)oc2c1 the results were VDR inh 0%, PLK1 PBD inh 15%, Vif-APOBEC3G blk -229%, Vif-APOBEC3F blk 32µM* and TSHR antagonist -10.
`COc1ccc(NC(=S)NC(NC(=O)/C=C/c2ccccc2)C(Cl)(Cl)Cl)cc1` (configuration not stated) gave VDR inh 9%, PLK1 PBD inh -14%, Vif-APOBEC3G blk -7%, Vif-APOBEC3F blk -14% and TSHR antagonist -3.
Screening CNc1ccc(C=O)cc1I returned Vif-APOBEC3G blk 3%.
`O=C(Nc1ccc(NC(=O)c2cccs2)cc1)c1ccco1` gave VDR inh 1%, PLK1 PBD inh -3%, Vif-APOBEC3G blk -5%, Vif-APOBEC3F blk -5% and TSHR antagonist -3.
`CO/N=C/NC(=O)c1ccc([N+](=O)[O-])c(CS(=O)(=O)c2ccc(Cl)cc2)c1` gave VDR inh inconclusive, PLK1 PBD inh 3µM*, Vif-APOBEC3G blk 1%, Vif-APOBEC3F blk -8% and TSHR antagonist -12.
Cc1ccccc1CC1(CO)CCCN(C(=O)c2ccc3ncccc3c2)C1 (configuration not stated) was read as VDR inh 40µM*, PLK1 PBD inh 2.7µM*, Vif-APOBEC3G blk -1%, Vif-APOBEC3F blk -37% and TSHR antagonist 9.
For Cc1ccc(COC(=O)c2ccc(-c3nnn(Cc4ccc(C)cc4)n3)cc2)cc1 the results were VDR inh -11%, Vif-APOBEC3G blk 1% and Vif-APOBEC3F blk 12%.
CC(=O)Nc1ccc(S(=O)(=O)Nc2nnc(C3CCCCC3)s2)cc1 was read as VDR inh -15%, PLK1 PBD inh 24µM*, Vif-APOBEC3G blk 0%, Vif-APOBEC3F blk 4% and TSHR antagonist -7.
Screening CC(C)CC1=NN2C(=N)/C(=C\c3coc4ccccc4c3=O)C(=O)N=C2S1 returned VDR inh 79µM*, PLK1 PBD inh -7%, Vif-APOBEC3G blk inconclusive, Vif-APOBEC3F blk inconclusive and TSHR antagonist -9.
`CC1CCN(S(=O)(=O)c2ccc3c(c2)CCN3)CC1` gave VDR inh 13%, Vif-APOBEC3G blk 9% and Vif-APOBEC3F blk -5%.
Screening CC1CCCCN1C(=O)COC(=O)c1ccc(S(C)(=O)=O)c([N+](=O)[O-])c1 (configuration not stated) returned VDR inh inconclusive and Vif-APOBEC3G blk -27%.
NC(=O)C1CCN(C2=C(Cl)C(=O)c3ccccc3C2=O)CC1 was read as VDR inh inconclusive, PLK1 PBD inh 27µM*, Vif-APOBEC3G blk 1%, Vif-APOBEC3F blk -1% and TSHR antagonist 44.
For O=C(COC(=O)c1ccc(C(F)(F)F)cc1)NC(=O)C1CCCCC1 the results were VDR inh -7% and Vif-APOBEC3G blk 2%.
Screening CS(=O)(=O)N1CCN(Cc2cc3nc(-c4cccc5[nH]ncc45)nc(N4CCOCC4)c3s2)CC1 returned Vif-APOBEC3G blk -21%[92.2 µM].

Compound activity from PubChem.
